We go through 13 compounds from the supplement of paper PMC9177965.

Values joined by “and” are separate entries in the source; they are usually repeats but may differ in a detail not shown here. Equal entries are not always repeated.

This assay deals with HT29 RNF43 G659fs (RNF43 659mut, CRISPR-edited). The experiment in a line: cell viability activity relative to DMSO (negative = inhibition); higher = more viable cells (less growth inhibition). Particulars: 5 µM; 96 h. The procedure:
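Broad Repurposing Library primary screen at a single dose of 5 uM. HT29 sg-Ctrl and HT29 RNF43 G659fs CRISPR-edited isogenic cells were seeded at 2500 cells/well in 384-well plates in duplicate and treated for 96 h. Viability was read by CellTiter-Glo and reported as % activity relative to DMSO, with MG132 as the positive control (negative = growth inhibition).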
Regarding `C[C@@]1(CO)[C@H](O)CC[C@@]2(C)[C@H]1CC[C@H]1C[C@@H]3C[C@@]12CC[C@]3(O)CO`, the cell viability activity was -31.8%.
As for `C[C@]12CC[C@H](O)C[C@H]1CC[C@@H]1[C@@H]2CC[C@]2(C)[C@@H](C3=CC(=O)OC3)CC[C@]12O`, the figure is -87.2%.
The result for `CN(C)C(=S)SSC(=S)N(C)C` reads -72.8%.
On to `C[C@@H]1O[C@@H](O[C@H]2C[C@@H](O)[C@]3(CO)[C@H]4[C@H](O)C[C@]5(C)[C@@H](C6=CC(=O)OC6)CC[C@]5(O)[C@@H]4CC[C@]3(O)C2)[C@H](O)[C@H](O)[C@H]1O`, for which the cell viability activity was -90.4% and -90%.
In the case of `CC(=O)O[C@@]12CO[C@@H]1C[C@H](O)[C@@]1(C)C(=O)[C@H](O)C3=C(C)[C@@H](O)C[C@@](O)([C@@H](OC(=O)c4ccccc4)[C@H]21)C3(C)C`, the cell viability activity was -37.1%.
On to `C/C=C(\C)C(=O)N[C@@H](c1ccccc1)[C@@H](O)C(=O)O[C@H]1C[C@@]2(O)[C@@H](OC(=O)c3ccccc3)[C@@H]3[C@]4(OC(C)=O)CO[C@@H]4C[C@H](O)[C@@]3(C)C(=O)[C@H](OC(C)=O)C(=C1C)C2(C)C`, for which the cell viability activity is -68.1%.
In the case of `COc1ccc(CCN2CCC(Nc3nc4ccccc4n3Cc3ccc(F)cc3)CC2)cc1`, the cell viability activity was -23.2%.
As for `CC[C@@H](C(=O)[C@@H](C)[C@@H](O)[C@H](C)[C@@H]1O[C@@H]([C@@H](CC)C(=O)O)CC[C@@H]1C)[C@H]1O[C@]2(C=C[C@@H](O)[C@]3(CC[C@@](C)([C@H]4CC[C@](O)(CC)[C@H](C)O4)O3)O2)[C@H](C)C[C@@H]1C`, the figure is -79.3%; as for `N#Cc1cn([C@@H]2O[C@H](CO)[C@@H](O)[C@H]2O)c2ncnc(N)c12`, -94.2%.
Take `C/C(=C\c1csc(C)n1)[C@@H]1C[C@@H]2O[C@@H]2CCC[C@H](C)[C@H](O)[C@@H](C)C(=O)C(C)(C)[C@@H](O)CC(=O)O1`: the cell viability activity is -69%.
The result for `C=C(C)[C@H]1Cc2c(ccc3c2O[C@@H]2COc4cc(OC)c(OC)cc4[C@@H]2C3=O)O1` reads -61.5%; that for `Cc1sc2c(c1C)C(c1ccc(Cl)cc1)=N[C@@H](CC(=O)OC(C)(C)C)c1nnc(C)n1-2`, -60.2%; that for `CCNC(=O)C[C@@H]1N=C(c2ccc(Cl)cc2)c2cc(OC)ccc2-n2c(C)nnc21`, -56.9%.
